Data taken from PubChem BioAssay AID1159580 (chemical genetic matrix, 2015).
“And” between values parts separate entries of the source, which are not always exact repeats. Identical values can stand only once. The whole screen tested about 5,500 compounds, of which about 2,000 (36%) were called active. Inconclusive results (about 18%) are left out. Rule as the data show it: active = normalized growth mostly below about 0.91 (no sharp cut-off); inconclusive = no clear call, values can overlap the other calls; inactive = mostly above about 0.92. Some of the results follow.

Test: chemical genetic growth profiling, strain panel (AID 1159580);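 also: tested at 20 µM; growth read once vehicle control cultures reached saturation at 30 °C; 1 = growth at the plate median or of vehicle wells; lower values mean less growth of the strain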
Conditions: growth OD

Measured: normalized growth

C[N+]1(CCCCC[N+]2(C)CCCC2)CCCC1
inactive: S. cerevisiae deletion strains, locus YJR043C, strain POL32, active compounds read low 1.01 | S. cerevisiae deletion strains, locus YJR075W, strain HOC1, active compounds read low 1.02 and 0.994 | S. cerevisiae deletion strains, locus YKL009W, strain mrt4, active compounds read low 1.04 | S. cerevisiae deletion strains, locus YKL068W, active compounds read low 1.01 | S. cerevisiae deletion strains, locus YKL085W, strain MDH1 (second series), active compounds read low 1.01 | S. cerevisiae deletion strains, locus YKL085W, strain MDH1, active compounds read low 1.01 | S. cerevisiae deletion strains, locus YKL160W, strain elf1, active compounds read low 1.01 | S. cerevisiae deletion strains, locus YKL190W, strain CNB1, active compounds read low 1.01 | S. cerevisiae deletion strains, locus YKR001C, strain vps1, active compounds read low 1.01 | S. cerevisiae deletion strains, locus YKR026C, strain gcn3, active compounds read low 1 | S. cerevisiae deletion strains, locus YKR091W, strain srl3, active compounds read low 1 | S. cerevisiae deletion strains, locus YLL001W, strain dnm1, active compounds read low 1 | S. cerevisiae deletion strains, locus YLL026W, active compounds read low 0.992 | S. cerevisiae deletion strains, locus YLL041C, strain sdh2, active compounds read low 0.999 | S. cerevisiae deletion strains, locus YLR027C, strain aat2, active compounds read low 0.992 | S. cerevisiae deletion strains, locus YLR039C, strain RIC1, active compounds read low 1.02 | S. cerevisiae deletion strains, locus YLR058C, strain SHM2, active compounds read low 1.01 | S. cerevisiae deletion strains, locus YLR102C, strain apc9, active compounds read low 1.02 | S. cerevisiae deletion strains, locus YLR221C, strain rsa3, active compounds read low 1 | S. cerevisiae deletion strains, locus YLR258W, strain gsy2, active compounds read low 0.998 | S. cerevisiae deletion strains, locus YLR262C, strain YPT6 (second series), active compounds read low 1.03 | S. cerevisiae deletion strains, locus YLR262C, strain YPT6, active compounds read low 1.03 | S. cerevisiae deletion strains, locus YLR268W, strain sec22, active compounds read low 1.03 | S. cerevisiae deletion strains, locus YLR320W, strain mms22, active compounds read low 0.993 | S. cerevisiae deletion strains, locus YLR330W, strain CHS5, active compounds read low 1 | S. cerevisiae deletion strains, locus YLR342W, strain FKS1 (second series), active compounds read low 1.01 | S. cerevisiae deletion strains, locus YLR342W, strain FKS1, active compounds read low 0.995 | S. cerevisiae deletion strains, locus YLR357W, strain rsc2, active compounds read low 0.963 | S. cerevisiae deletion strains, locus YLR370C, strain arc18, active compounds read low 1 | S. cerevisiae deletion strains, locus YLR371W, strain rom2, active compounds read low 1.03 | S. cerevisiae deletion strains, locus YLR384C, strain iki3, active compounds read low 0.992 | S. cerevisiae deletion strains, locus YLR418C, strain cdc73, active compounds read low 1.02 | S. cerevisiae deletion strains, locus YML016C, strain PPZ1, active compounds read low 1.01 | S. cerevisiae deletion strains, locus YML032C, strain rad52, active compounds read low 1.03 | S. cerevisiae deletion strains, locus YML120C, strain ndi1, active compounds read low 0.99 | S. cerevisiae deletion strains, locus YML124C, strain tub3, active compounds read low 1.02 | S. cerevisiae deletion strains, locus YMR058W, strain fet3, active compounds read low 0.999 | S. cerevisiae deletion strains, locus YMR078C, strain ctf18, active compounds read low 1.03 | S. cerevisiae deletion strains, locus YMR125W, strain sto1, active compounds read low 0.979 | S. cerevisiae deletion strains, locus YMR129W, active compounds read low 0.999 | S. cerevisiae deletion strains, locus YMR205C, strain PFK2, active compounds read low 1.01 | S. cerevisiae deletion strains, locus YMR223W, strain ubp8, active compounds read low 1 | S. cerevisiae deletion strains, locus YMR231W, strain pep5, active compounds read low 0.993 | S. cerevisiae deletion strains, locus YMR263W, strain SAP30, active compounds read low 1.01 | S. cerevisiae deletion strains, locus YMR307W, strain GAS1, active compounds read low 1 and 1.02 | S. cerevisiae deletion strains, locus YNL067W, strain RPL9B, active compounds read low 1.02 | S. cerevisiae deletion strains, locus YNL071W, strain lat1, active compounds read low 0.997 | S. cerevisiae deletion strains, locus YNL128W, strain TEP1, active compounds read low 1.01 | S. cerevisiae deletion strains, locus YNL153C, strain GIM3, active compounds read low 1.01 and 1.02 | S. cerevisiae deletion strains, locus YNL175C, strain NOP13, active compounds read low 0.993 | S. cerevisiae deletion strains, locus YNL197C, strain WHI3, active compounds read low 0.982 | S. cerevisiae deletion strains, locus YNL209W, strain ssb2, active compounds read low 0.995 | S. cerevisiae deletion strains, locus YNL224C, strain SQS1, active compounds read low 0.988 | S. cerevisiae deletion strains, locus YNL233W, strain BNI4, active compounds read low 1.01 | S. cerevisiae deletion strains, locus YNL248C, strain rpa49, active compounds read low 0.996 | S. cerevisiae deletion strains, locus YNL250W, strain rad50, active compounds read low 1.02 | S. cerevisiae deletion strains, locus YNL271C, strain bni1, active compounds read low 1.01 | S. cerevisiae deletion strains, locus YNL298W, strain CLA4, active compounds read low 1.02 | S. cerevisiae deletion strains, locus YNL307C, strain MCK1, active compounds read low 1.03 | S. cerevisiae deletion strains, locus YNL322C, strain KRE1 (second series), active compounds read low 0.998 | S. cerevisiae deletion strains, locus YNL322C, strain KRE1, active compounds read low 1 | S. cerevisiae deletion strains, locus YNR049C, strain mso1, active compounds read low 0.994 | S. cerevisiae deletion strains, locus YNR052C, strain pop2, active compounds read low 1.02 | S. cerevisiae deletion strains, locus YOL006C, strain TOP1, active compounds read low 1.04 | S. cerevisiae deletion strains, locus YOL012C, strain htz1 1.04 | S. cerevisiae deletion strains, locus YOL147C, strain pex11, active compounds read low 1.02 | S. cerevisiae deletion strains, locus YOR001W, strain rrp6, active compounds read low 0.995 | S. cerevisiae deletion strains, locus YOR061W, strain CKA2, active compounds read low 1.01 | S. cerevisiae deletion strains, locus YOR069W, strain VPS5, active compounds read low 1 | S. cerevisiae deletion strains, locus YOR070C, strain gyp1, active compounds read low 0.998 | S. cerevisiae deletion strains, locus YOR080W, strain dia2, active compounds read low 0.987 | S. cerevisiae deletion strains, locus YOR083W, strain WHI5 (second series), active compounds read low 1.01 | S. cerevisiae deletion strains, locus YOR083W, strain WHI5, active compounds read low 0.993 | S. cerevisiae deletion strains, locus YOR106W, strain vam3, active compounds read low 1.01 | S. cerevisiae deletion strains, locus YOR136W, strain idh2, active compounds read low 1.01 | S. cerevisiae deletion strains, locus YOR144C, strain elg1, active compounds read low 1.02 | S. cerevisiae deletion strains, locus YOR184W, strain ser1, active compounds read low 1.03 | S. cerevisiae deletion strains, locus YOR265W, strain rbl2, active compounds read low 0.994 | S. cerevisiae deletion strains, locus YOR270C, strain vph1, active compounds read low 1.02 | S. cerevisiae deletion strains, locus YOR290C, strain snf2, active compounds read low 0.996 | S. cerevisiae deletion strains, locus YOR316C, strain cot1, active compounds read low 1.01 | S. cerevisiae deletion strains, locus YPL051W, strain arl3, active compounds read low 0.999 | S. cerevisiae deletion strains, locus YPL055C, strain LGE1, active compounds read low 1.03 | S. cerevisiae deletion strains, locus YPL078C, strain atp4, active compounds read low 0.997 | S. cerevisiae deletion strains, locus YPL106C, strain sse1, active compounds read low 0.985 | S. cerevisiae deletion strains, locus YPL240C, strain hsp82, active compounds read low 0.982 | S. cerevisiae deletion strains, locus YPL241C, strain CIN2, active compounds read low 1.01 and 0.991 | S. cerevisiae deletion strains, locus YPR119W, strain clb2, active compounds read low 1.02 | S. cerevisiae deletion strains, locus YPR141C, strain kar3, active compounds read low 1.01 | S. cerevisiae deletion strains, locus YPR163C, strain tif3, active compounds read low 1.02 | S. cerevisiae deletion strains, locus YPR167C, strain met16, active compounds read low 1.01 | S. cerevisiae deletion strains, strain wtn01, active compounds read low 1.01 | S. cerevisiae strains, strain wild type, active compounds read low 1.01
